Screens as filed in PubChem.
Cruzain inh noDet: blocks cruzain activity in detergent-free assay. Potency, µM, hits mostly inhibitors. P25779. AID 1476. hit rate 2.3% among 200,000. purified cruzain, Z-FR-AMC fluorescence, no detergent; also: nearly all actives have a fitted effect of over 40% in size
Target sequence (P25779 123-467 limits assumed): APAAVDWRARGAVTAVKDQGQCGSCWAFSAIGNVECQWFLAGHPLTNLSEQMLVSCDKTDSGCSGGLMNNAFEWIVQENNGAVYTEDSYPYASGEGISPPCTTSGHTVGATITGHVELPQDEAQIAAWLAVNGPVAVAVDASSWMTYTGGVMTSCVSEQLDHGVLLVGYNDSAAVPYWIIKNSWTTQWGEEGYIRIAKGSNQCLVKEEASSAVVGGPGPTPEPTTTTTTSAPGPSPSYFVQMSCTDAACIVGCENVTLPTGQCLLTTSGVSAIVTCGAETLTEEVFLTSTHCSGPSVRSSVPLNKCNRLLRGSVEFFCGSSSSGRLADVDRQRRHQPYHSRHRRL
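Purified cruzain at 1.5 nM, pre-incubated 15 min with compound at room temperature in 100 mM sodium acetate pH 5.5, 5 mM DTT, 0.00005% Triton X-100. Reaction started with 2 uM Z-FR-AMC; AMC fluorescence increase over 60 s gives rate.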
Cruzain Triton: blocks cruzain activity in presence of Triton detergent | P25779 | purified cruzain, Z-FR-AMC fluorescence, 0.01% Triton | Potency, µM, most hits filed as inhibitors | hit rate 0.43% among 200,000 | AID 1478; also: nearly all actives have a fitted effect of over 40% in size
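Read-out: AMC fluorescence (360 nm excitation, 450 nm emission), four reads over 2 min, first-to-third difference used. Conditions: cruzain 1.5 nM, Z-FR-AMC 2 uM, pH 5.5 acetate, 5 mM DTT, 0.01% Triton X-100.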
Large screens that a line does not name were inactive. Sampled rows, rich in hits. Any-hit rate of the full collection: about 2.4%. Calls follow the shape of the dose curve; as a rule, active = well fitted curve in the direction sought with a large enough effect; inconclusive = small, poorly fitted or top-dose-only effect, or another doubt; inactive = no such curve, though single readings can be large; an effect the other way counts as inactive or inconclusive.

CCOc1ccccc1NC(=O)c1c(NC(=O)c2cccc(C)c2)sc2c1CCC2	none
CCOc1ccccc1N=C1SC(CC(=O)Nc2ccc(OC)cc2OC)C(=O)N1CCC1=CCCCC1 (stereo not given)	Cruzain inh noDet inconclusive
O=C(Nc1ccc2nc(SCC(=O)N3CCOCC3)sc2c1)c1ccc(F)cc1	none
N#Cc1cccc(NC(=O)c2ccc3c(c2)N(Cc2cccc(Cl)c2)C(=O)c2ccccc2S3(=O)=O)c1	Cruzain inh noDet 6.31µM
O=C(CNC(=O)c1cccc(F)c1)OCC(=O)N1CCCCC1	Cruzain inh noDet inconclusive, Cruzain Triton 25µM
O=C(Nc1nc(-c2ccncc2)cs1)c1ccco1	Cruzain inh noDet 16µM
BrC(Br)Br	none
O=S(=O)(Nc1cccc(-c2ccc(N3CCOCC3)nn2)c1)c1ccccc1C(F)(F)F	none
CCCCCCC(=O)N(O)C1CC(=O)N(c2ccc(Br)cc2)C1=O (stereo not given)	Cruzain inh noDet 10µM
Fc1ccc2nc(Nc3nc4cc5c(cc4s3)OCO5)sc2c1	Cruzain inh noDet inconclusive
O=C(NC(=S)Nc1nc2c(ccc3ccccc32)s1)c1cccs1	Cruzain inh noDet 20µM
Cc1nn(Cc2c(F)c(F)c(F)c(F)c2F)c(C)c1NC(=O)c1cccc(COc2ccc(Cl)cc2)c1	none
COC(=O)c1ccc(Oc2coc3cc(OCc4ccc([N+](=O)[O-])cc4)ccc3c2=O)cc1	Cruzain inh noDet 10µM
COC(=O)N1C2(C=CC1(C)C(=O)NCc1ccc(N(C)C)cc1)CCCCC2 (stereo not given)	none
NNS(=O)(=O)c1cc(C(=O)O)cc(C(=O)O)c1	none
NS(=O)(=O)c1ccc(NC(=O)N2c3ccccc3Sc3ccccc32)cc1	none
O=C(c1ccc2c(c1)N(Cc1ccccc1F)C(=O)c1ccccc1S2=O)N1CCC(Cc2ccccc2)CC1 (stereo not given)	none
Cc1ccc(Nc2sc(C(=O)c3ccccc3)c(N)c2C(N)=O)cc1	none
Cc1ccc(S(=O)(=O)c2nc(-c3ccco3)oc2SCC(=O)c2ccc(Cl)cc2)cc1	Cruzain inh noDet inconclusive
CN(C)c1ccc(C(=S)N2CCCCCC2)cc1	Cruzain inh noDet 6.3µM, Cruzain Triton 14µM
CCn1nc([N+](=O)[O-])c(C(C#N)c2nc3cc(C(F)(F)F)ccc3s2)c(Cl)c1=O (stereo not given)	Cruzain inh noDet inconclusive, Cruzain Triton 22µM
Cc1ccc(SCc2cc(=O)[nH]c(/N=C(\N)Nc3ccccc3Sc3ccccc3)n2)cc1	Cruzain inh noDet 12.6µM
CCc1ccc2nc(N3C(=O)C(O)=C(C(=O)c4ccco4)C3c3cccs3)sc2c1 (stereo not given)	Cruzain inh noDet inconclusive, Cruzain Triton 25.1µM
O=C(CSc1nc2c([nH]c3ccccc32)c(=O)n1-c1ccccc1F)Nc1cccc(Cl)c1	Cruzain inh noDet 13µM
COc1ccc(Cn2c(O)c(C=Nc3ccc(OC)cc3)c3ccccc3c2=O)cc1	Cruzain inh noDet 12.6µM
COc1cccc(/C=C/C(=O)OCC(=O)Nc2ccccc2Sc2ccccc2)c1	none
O=C(NCc1ccccc1Cl)c1cc2c(s1)-c1ccc(Cl)cc1SC2	Cruzain inh noDet 10µM
COc1ccccc1CNC(=O)CCn1c(=O)c2ccccc2n(CC(=O)Nc2cc(Cl)ccc2C)c1=O	none
O=C(NC1CCCCC1)c1ccc2c(c1)N(Cc1ccccc1Cl)C(=O)c1ccccc1S2	Cruzain inh noDet 10µM
O=C1CC(N2CCN(c3ccccc3Cl)CC2)C(=O)N1c1ccccc1 (stereo not given)	none
Cc1cn(C2OC(COC(=O)c3ccccc3)C(OC(=O)c3ccccc3)C2OC(=O)c2ccccc2)c(=O)[nH]c1=O (stereo not given)	Cruzain inh noDet inconclusive
CCCOc1ccccc1Cn1c(=O)sc2ccccc21	none
CCN(CC)CC(=O)Nc1nc(-c2ccc(Cl)cc2)cs1	none
c1ccc2c(c1)[nH]c1ccccc12	none
CCN(CC)c1ccc(NC(=O)/C=C/c2cc(Br)ccc2OC)cc1	Cruzain inh noDet 25µM
Cc1ccccc1C(=O)Nc1ccccc1OCc1cc(=O)n2ccccc2n1	none
COc1ccc(NC(=O)C2CCCN(S(=O)(=O)c3ccc(Cl)cc3)C2)cc1 (stereo not given)	none
COc1ccccc1C(CC(=O)Nc1ccc(Cl)cc1)c1ccc(OC(C)C)cc1 (stereo not given)	Cruzain inh noDet 3.16µM
CCn1c(=O)n(-c2ccc(F)c(Cl)c2)c(=O)c2c3c(sc21)CN(C(C)=O)CC3	none
COc1cc(C)ccc1OCCOc1c(Cl)cc(Cl)cc1Cl	none
COc1ccc(-c2cnc(C)o2)cc1S(=O)(=O)Nc1c(C)cc(C)cc1C	none
Cc1ccc(NC(=O)C(C)OC(=O)c2ccc(NS(=O)(=O)c3ccc(F)c(F)c3)cc2)cc1 (stereo not given)	none
CCc1ccc(CN(Cc2ccco2)c2cnc(S(C)(=O)=O)nc2C(=O)Nc2ccccc2Cl)cc1	none
O=c1c2cccnc2n(Cc2ccc(Cl)cc2)c(=O)n1Cc1ccc(F)cc1	none
O=C1C(NS(=O)(=O)c2cccs2)=C(N2CCN(c3cccc(Cl)c3)CC2)C(=O)c2ccccc21	Cruzain inh noDet 12.6µM
CCc1ccc(C2C(C#N)=C(N)SC(N)=C2C#N)cc1	none
